Common to all, as to test: DAPPL (digital affinity profiling via proximity ligation, sequencing); 10 mM Tris-HCl pH 7.5, 50 mM NaCl, 1 mM DTT, 4% glycerol, room temperature, 30 min; GST-TFs on glutathione beads, 16-mer random dsDNA library, 0.1% formaldehyde crosslink after washing; high values mean tight binding
The target in one experiment is T1, FEV (Homo sapiens, UniProt Q99581 1-238).
T1 sequence: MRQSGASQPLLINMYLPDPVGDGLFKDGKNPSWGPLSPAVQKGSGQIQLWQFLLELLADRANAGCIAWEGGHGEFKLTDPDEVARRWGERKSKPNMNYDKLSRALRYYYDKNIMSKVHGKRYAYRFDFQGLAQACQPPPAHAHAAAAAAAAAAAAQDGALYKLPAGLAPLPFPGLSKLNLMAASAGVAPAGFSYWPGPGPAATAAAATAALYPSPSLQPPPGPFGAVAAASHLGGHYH
As to conditions: protein: recombinant; tags: N-terminal GST; dsDNA, one strand shown. Summed up: (§1)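 Binding signal is each hexamer's read frequency for a factor divided by its frequency in the tag-only sample. The factors were GST-fused human transcription factors from yeast, captured on glutathione beads, DNA-barcoded and pooled with that sample. Pools were incubated with 200 nmole of a random double-stranded 16-mer DNA library in Tris/NaCl/DTT/glycerol buffer at room temperature for 30 min, then washed, crosslinked with 0.1% formaldehyde, proximity-ligated with BsaI/T4 ligase (1 h, 37 °C), PCR-amplified and sequenced on an Illumina NextSeq500.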

For the next experiment, the target named is ETV5 (Homo sapiens, UniProt P41161 1-510). Particulars: protein: recombinant; tags: N-terminal GST; dsDNA, one strand shown. Summed up: as §1
Another experiment deals with HSF1 (Homo sapiens, UniProt Q00613 1-529). As to conditions: protein: recombinant; tags: N-terminal GST; chain copies: 3; dsDNA, one strand shown. In a few lines:
as §1

The next experiment concerns the target T2, SPIC (Homo sapiens, UniProt Q8N5J4 1-248).
T2 sequence: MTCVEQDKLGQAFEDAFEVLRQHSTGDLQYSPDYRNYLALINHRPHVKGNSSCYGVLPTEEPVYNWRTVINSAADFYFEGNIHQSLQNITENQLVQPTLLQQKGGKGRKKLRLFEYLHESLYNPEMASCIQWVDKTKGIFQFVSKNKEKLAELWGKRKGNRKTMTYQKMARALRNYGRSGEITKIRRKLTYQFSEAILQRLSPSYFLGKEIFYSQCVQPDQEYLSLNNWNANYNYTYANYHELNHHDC
As to conditions: protein: recombinant; tags: N-terminal GST; dsDNA, one strand shown. Summed up: as §1

The target of another experiment is ELF4 (Homo sapiens, UniProt Q99607 1-663). Particulars: protein: recombinant; tags: N-terminal GST; dsDNA, one strand shown. In a few lines:
as §1

Another experiment concerns the target T3, ELK4 (Homo sapiens, UniProt P28324-2 1-405).
T3 sequence: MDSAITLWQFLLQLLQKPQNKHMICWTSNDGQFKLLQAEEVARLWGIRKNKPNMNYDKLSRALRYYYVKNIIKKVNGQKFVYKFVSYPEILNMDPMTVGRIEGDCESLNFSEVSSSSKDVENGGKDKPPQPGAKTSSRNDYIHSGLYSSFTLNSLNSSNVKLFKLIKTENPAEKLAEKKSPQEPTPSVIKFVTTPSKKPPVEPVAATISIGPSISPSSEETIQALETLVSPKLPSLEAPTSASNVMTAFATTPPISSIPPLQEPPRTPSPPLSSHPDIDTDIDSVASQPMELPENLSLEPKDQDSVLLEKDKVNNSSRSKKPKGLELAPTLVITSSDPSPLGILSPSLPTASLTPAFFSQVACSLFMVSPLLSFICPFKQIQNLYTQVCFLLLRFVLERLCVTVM
Particulars: protein: recombinant; tags: N-terminal GST; dsDNA, one strand shown. In a few lines:
as §1

The target of a further experiment is T4, ETV2 (Homo sapiens, UniProt O00321 1-342).
T4 sequence: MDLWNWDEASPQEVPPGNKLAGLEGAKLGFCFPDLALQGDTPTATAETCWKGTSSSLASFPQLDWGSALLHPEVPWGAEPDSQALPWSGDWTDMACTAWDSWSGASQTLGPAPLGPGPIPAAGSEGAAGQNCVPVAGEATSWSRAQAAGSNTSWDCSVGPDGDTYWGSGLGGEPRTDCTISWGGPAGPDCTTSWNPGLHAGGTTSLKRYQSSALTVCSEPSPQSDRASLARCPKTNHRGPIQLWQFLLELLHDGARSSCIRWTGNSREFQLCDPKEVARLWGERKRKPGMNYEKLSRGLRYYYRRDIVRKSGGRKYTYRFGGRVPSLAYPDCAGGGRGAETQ
As to conditions: protein: recombinant; tags: N-terminal GST; dsDNA, one strand shown. Summed up: as §1

The target of a further experiment is T5, ELF3 (Homo sapiens, UniProt P78545 1-371).
T5 sequence: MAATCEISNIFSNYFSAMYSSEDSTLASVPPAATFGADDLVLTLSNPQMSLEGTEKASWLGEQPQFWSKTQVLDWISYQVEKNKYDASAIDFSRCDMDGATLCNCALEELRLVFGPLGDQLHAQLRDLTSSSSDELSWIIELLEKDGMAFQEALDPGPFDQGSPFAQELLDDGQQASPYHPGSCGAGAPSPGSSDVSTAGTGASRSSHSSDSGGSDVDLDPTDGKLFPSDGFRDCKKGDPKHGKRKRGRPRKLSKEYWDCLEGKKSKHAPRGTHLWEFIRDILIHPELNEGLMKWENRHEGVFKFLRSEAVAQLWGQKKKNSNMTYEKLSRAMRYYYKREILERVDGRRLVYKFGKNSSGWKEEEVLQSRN
Particulars: protein: recombinant; tags: N-terminal GST; dsDNA, one strand shown. In a few lines:
as §1

A further experiment concerns the target CRX (Homo sapiens, UniProt O43186 1-299). Particulars: protein: recombinant; tags: N-terminal GST; dsDNA, one strand shown. Summed up: as §1
A further experiment concerns the target ETV1 (Homo sapiens, UniProt P50549 1-477). As to conditions: protein: recombinant; tags: N-terminal GST; dsDNA, one strand shown. In a few lines: as §1
A further experiment has as its target T6, ERF (Homo sapiens, UniProt P50548 1-548).
T6 sequence: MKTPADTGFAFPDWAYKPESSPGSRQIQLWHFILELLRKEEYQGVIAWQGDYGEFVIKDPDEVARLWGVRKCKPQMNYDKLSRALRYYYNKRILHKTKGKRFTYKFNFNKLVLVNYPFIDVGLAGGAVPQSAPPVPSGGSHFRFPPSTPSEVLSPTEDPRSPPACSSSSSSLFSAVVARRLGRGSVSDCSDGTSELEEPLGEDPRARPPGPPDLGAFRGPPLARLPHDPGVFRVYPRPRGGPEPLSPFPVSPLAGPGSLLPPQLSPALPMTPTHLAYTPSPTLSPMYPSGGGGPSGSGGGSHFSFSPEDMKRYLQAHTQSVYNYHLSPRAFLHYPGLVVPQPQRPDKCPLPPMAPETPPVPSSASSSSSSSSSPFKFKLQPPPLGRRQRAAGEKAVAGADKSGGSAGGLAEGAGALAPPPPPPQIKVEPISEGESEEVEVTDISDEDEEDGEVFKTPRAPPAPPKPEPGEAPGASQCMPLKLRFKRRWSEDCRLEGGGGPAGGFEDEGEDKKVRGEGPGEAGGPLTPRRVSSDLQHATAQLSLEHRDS
As to conditions: protein: recombinant; tags: N-terminal GST; dsDNA, one strand shown. In a few lines:
as §1

The target in a further experiment is T7, ETV3L (Homo sapiens, UniProt Q6ZN32 1-361).
T7 sequence: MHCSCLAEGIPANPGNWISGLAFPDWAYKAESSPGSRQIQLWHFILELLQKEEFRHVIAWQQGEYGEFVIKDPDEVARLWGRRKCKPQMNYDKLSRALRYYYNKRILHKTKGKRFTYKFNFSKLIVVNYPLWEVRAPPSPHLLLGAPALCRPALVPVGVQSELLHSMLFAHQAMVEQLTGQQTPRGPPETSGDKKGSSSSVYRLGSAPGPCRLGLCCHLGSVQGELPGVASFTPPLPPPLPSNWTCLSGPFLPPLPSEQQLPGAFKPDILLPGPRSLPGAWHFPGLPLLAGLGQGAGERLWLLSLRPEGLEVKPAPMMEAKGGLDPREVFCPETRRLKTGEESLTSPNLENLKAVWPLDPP
Particulars: protein: recombinant; tags: N-terminal GST; dsDNA, one strand shown. In a few lines:
as §1

The next experiment concerns the target T8, ETS2 (Homo sapiens, UniProt P15036 1-469).
T8 sequence: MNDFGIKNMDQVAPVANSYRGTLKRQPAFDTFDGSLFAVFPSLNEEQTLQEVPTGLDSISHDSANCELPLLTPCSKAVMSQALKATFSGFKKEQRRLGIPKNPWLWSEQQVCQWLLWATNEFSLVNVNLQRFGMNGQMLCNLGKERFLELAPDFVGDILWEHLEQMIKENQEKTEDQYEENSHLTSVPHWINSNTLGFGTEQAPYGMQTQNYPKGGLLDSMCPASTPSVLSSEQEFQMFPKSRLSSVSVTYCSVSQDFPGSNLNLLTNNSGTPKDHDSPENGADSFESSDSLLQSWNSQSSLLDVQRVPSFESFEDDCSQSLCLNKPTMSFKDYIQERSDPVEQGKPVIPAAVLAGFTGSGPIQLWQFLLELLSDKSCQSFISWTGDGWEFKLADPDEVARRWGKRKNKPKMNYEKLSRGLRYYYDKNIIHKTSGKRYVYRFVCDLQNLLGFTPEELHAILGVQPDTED
Particulars: protein: recombinant; tags: N-terminal GST; dsDNA, one strand shown. Summed up:
as §1

Another experiment addresses T9, SPDEF (Homo sapiens, UniProt O95238 1-335).
T9 sequence: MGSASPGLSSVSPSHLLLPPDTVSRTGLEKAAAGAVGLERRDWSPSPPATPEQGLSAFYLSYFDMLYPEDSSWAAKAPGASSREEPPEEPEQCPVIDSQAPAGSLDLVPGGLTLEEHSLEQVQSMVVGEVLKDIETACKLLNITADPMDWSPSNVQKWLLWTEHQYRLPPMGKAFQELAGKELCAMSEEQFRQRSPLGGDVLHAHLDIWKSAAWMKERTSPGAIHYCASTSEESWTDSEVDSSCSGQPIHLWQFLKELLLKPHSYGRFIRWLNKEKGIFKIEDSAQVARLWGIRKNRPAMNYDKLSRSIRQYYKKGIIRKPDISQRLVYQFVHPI
Particulars: protein: recombinant; tags: N-terminal GST; dsDNA, one strand shown. Summed up: as §1

A further experiment has as its target T10, ETV7 (Homo sapiens, UniProt Q9Y603 1-341).
T10 sequence: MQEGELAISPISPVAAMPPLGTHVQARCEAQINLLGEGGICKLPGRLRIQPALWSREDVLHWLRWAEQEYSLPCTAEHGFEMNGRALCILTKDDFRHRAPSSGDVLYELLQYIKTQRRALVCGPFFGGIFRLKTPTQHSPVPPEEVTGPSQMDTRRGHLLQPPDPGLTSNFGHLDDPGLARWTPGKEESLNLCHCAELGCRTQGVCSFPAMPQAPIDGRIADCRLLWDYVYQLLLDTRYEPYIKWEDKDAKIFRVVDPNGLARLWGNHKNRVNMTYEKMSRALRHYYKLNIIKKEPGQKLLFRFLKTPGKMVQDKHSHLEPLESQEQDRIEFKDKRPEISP
Particulars: protein: recombinant; tags: N-terminal GST; dsDNA, one strand shown. Summed up:
as §1

For a further experiment, the target named is T11, ELF5 (Homo sapiens, UniProt Q9UKW6-2 1-255).
T11 sequence: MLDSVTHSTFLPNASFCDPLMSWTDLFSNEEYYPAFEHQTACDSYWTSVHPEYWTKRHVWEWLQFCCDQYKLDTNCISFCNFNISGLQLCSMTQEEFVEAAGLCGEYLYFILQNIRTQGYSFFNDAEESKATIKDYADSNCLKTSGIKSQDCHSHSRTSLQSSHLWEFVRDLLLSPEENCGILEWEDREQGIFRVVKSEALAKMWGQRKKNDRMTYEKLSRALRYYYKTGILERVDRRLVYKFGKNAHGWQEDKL
As to conditions: protein: recombinant; tags: N-terminal GST; dsDNA, one strand shown. Summed up: as §1

For a further experiment, the target named is T12, ETV3 (Homo sapiens, UniProt P41162-2 1-143).
T12 sequence: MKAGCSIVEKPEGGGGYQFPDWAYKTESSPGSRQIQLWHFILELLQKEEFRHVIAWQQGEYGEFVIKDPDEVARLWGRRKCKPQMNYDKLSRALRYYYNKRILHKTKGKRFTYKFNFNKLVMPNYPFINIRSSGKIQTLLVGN
Particulars: protein: recombinant; tags: N-terminal GST; dsDNA, one strand shown. In a few lines:
as §1

Another experiment deals with ETV6 (Homo sapiens, UniProt P41212 1-452). As to conditions: protein: recombinant; tags: N-terminal GST; dsDNA, one strand shown. Summed up: as §1
Sequence of ETV6 (P41212 whole entry): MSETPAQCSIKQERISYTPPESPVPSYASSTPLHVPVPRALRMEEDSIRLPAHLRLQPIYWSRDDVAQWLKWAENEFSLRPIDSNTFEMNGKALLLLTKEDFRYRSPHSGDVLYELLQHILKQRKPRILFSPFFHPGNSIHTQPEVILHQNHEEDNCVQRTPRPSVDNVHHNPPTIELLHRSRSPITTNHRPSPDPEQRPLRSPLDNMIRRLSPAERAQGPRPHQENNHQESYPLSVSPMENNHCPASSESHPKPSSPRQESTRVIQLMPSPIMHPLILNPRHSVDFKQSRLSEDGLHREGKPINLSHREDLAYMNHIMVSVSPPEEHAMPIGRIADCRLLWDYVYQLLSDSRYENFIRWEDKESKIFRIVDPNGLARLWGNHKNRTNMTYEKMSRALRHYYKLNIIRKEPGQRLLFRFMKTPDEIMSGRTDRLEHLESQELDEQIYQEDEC

Sequence of HSF1 (Q00613 whole entry): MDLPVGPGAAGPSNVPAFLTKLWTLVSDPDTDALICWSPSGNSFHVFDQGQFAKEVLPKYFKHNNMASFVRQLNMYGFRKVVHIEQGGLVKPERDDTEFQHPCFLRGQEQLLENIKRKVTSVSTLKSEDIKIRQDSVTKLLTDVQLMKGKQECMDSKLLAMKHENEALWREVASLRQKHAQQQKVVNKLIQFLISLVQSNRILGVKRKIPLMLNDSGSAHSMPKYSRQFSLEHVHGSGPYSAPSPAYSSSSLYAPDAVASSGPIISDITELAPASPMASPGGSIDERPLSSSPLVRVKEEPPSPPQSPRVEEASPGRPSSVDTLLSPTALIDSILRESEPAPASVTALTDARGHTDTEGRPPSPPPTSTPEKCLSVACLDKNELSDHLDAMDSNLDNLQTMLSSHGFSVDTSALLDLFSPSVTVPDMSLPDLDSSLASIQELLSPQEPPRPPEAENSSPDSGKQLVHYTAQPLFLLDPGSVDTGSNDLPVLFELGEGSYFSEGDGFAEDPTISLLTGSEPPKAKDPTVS
Sequence of ETV1 (P50549 whole entry): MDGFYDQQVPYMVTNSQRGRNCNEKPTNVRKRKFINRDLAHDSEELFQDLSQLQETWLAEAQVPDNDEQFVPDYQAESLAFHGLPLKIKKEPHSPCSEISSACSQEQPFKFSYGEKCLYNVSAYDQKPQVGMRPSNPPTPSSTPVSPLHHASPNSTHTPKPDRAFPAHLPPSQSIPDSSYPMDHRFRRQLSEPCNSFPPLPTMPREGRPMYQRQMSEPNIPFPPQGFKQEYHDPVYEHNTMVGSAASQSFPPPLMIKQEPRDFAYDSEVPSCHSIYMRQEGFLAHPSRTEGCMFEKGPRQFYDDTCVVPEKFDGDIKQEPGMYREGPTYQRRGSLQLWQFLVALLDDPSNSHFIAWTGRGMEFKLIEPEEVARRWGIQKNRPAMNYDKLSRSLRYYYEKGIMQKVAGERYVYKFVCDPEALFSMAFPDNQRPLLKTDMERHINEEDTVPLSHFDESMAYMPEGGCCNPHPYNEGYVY
Sequence of ETV5 (P41161 whole entry): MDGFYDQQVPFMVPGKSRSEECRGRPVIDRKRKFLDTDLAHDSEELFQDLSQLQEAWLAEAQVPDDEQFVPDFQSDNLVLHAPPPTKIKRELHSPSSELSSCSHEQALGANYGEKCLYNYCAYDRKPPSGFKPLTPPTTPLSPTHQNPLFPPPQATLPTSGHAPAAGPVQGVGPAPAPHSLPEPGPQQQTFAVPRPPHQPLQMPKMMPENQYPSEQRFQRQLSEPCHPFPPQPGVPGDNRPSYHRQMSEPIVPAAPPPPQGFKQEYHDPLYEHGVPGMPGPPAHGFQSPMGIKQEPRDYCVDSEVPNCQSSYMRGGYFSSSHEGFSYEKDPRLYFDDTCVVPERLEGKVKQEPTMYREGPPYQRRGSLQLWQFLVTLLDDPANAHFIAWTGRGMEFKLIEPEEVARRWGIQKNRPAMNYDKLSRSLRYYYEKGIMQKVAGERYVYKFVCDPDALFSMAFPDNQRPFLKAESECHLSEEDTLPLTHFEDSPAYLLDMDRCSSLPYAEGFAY
Sequence of CRX (O43186 whole entry): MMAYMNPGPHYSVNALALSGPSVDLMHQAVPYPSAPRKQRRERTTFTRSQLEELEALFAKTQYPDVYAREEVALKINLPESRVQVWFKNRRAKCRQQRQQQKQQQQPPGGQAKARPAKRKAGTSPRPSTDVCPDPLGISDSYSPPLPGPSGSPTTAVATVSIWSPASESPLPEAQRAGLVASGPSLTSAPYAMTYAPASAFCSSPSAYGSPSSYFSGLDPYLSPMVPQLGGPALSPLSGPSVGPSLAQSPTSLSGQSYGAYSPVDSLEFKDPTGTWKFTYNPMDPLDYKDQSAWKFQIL
Sequence of ELF4 (Q99607 whole entry): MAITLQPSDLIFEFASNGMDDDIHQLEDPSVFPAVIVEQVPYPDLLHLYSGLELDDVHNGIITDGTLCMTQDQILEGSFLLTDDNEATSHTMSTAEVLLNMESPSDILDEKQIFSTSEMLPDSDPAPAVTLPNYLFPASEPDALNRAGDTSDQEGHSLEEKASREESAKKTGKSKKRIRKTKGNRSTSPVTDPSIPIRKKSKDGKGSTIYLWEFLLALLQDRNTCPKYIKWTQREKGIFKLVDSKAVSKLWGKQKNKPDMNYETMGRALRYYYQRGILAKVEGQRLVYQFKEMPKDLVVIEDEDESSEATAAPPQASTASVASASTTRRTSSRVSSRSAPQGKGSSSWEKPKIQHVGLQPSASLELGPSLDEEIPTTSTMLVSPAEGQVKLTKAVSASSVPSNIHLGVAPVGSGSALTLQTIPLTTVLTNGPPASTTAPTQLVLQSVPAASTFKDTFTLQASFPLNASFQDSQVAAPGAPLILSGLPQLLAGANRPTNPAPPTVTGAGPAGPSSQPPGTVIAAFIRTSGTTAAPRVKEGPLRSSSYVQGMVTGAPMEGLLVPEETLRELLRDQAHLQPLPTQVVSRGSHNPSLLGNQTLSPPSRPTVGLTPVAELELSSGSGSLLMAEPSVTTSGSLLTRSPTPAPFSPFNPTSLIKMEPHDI

For the sequence TACCCT, the binding signal with FEV was 1.29 fold enrichment (6-mer frequency, TF over GST control); in the experiment with ETV5, 1.28 fold enrichment (6-mer frequency, TF over GST control); with HSF1, 1.28 fold enrichment (6-mer frequency, TF over GST control); with SPIC, 1.38 fold enrichment (6-mer frequency, TF over GST control); in the experiment with ELF4, 1.44 fold enrichment (6-mer frequency, TF over GST control); with ELK4 it was 1.47 fold enrichment (6-mer frequency, TF over GST control). Also, the binding signal is 1.35 fold enrichment (6-mer frequency, TF over GST control) in the experiment with ETV2; 1.2 fold enrichment (6-mer frequency, TF over GST control) with ELF3; 1.45 fold enrichment (6-mer frequency, TF over GST control) with CRX; 1.35 fold enrichment (6-mer frequency, TF over GST control) with ETV1; 1.28 fold enrichment (6-mer frequency, TF over GST control) with ERF; 1.18 fold enrichment (6-mer frequency, TF over GST control) in the experiment with ETV3L. Besides, the binding signal in the experiment with ETS2 is 1.29 fold enrichment (6-mer frequency, TF over GST control); in the experiment with SPDEF, 1.29 fold enrichment (6-mer frequency, TF over GST control); with ETV7, 1.27 fold enrichment (6-mer frequency, TF over GST control); in the experiment with ELF5 it was 1.26 fold enrichment (6-mer frequency, TF over GST control); with ETV3, 1.25 fold enrichment (6-mer frequency, TF over GST control); with ETV6, 1.16 fold enrichment (6-mer frequency, TF over GST control).

The record behind these values is paper PMC7862700, “An all-to-all approach to the identification of sequence-specific readers for epigenetic DNA modifications on cytosine”.
